Bioassay records: PubChem, Broad Institute
Only a selection was taken, and hits are over-represented in it overall.
NOMO-1 viab – STK33 inhibitor candidate reducing NOMO-1 cell viability; NOMO-1 AML viability, CellTiter-Glo luminescence, 72 h; inhibition, % (no concentration beside the values); 37,000 tested, 7.5% active; AID 2330; in the data active = inhibition above about 80%; inconclusive = no clear call, values can overlap the other calls
PD-1 reversal – reversal of PD-1 mediated T-cell inhibition. primary human CD4 T cells, PD-L1 beads, CellTiter-Glo 96 h. activation, % (no concentration beside the values). 29,000 tested, under 10 active. AID 2316; call rule not given here;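 also: 0% = median vehicle wells and 100% = positive control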
STK33 kin inh – inhibitors of human STK33 kinase; inhibition, % at 12.5 µM; ADP-Glo luminescence, MBP substrate; 27,000 tested, 0.44% active; Q9BYT3; in the data active = inhibition above about 20%; inconclusive = no clear call, values can overlap the other calls
Target sequence (Q9BYT3 whole entry, looked up): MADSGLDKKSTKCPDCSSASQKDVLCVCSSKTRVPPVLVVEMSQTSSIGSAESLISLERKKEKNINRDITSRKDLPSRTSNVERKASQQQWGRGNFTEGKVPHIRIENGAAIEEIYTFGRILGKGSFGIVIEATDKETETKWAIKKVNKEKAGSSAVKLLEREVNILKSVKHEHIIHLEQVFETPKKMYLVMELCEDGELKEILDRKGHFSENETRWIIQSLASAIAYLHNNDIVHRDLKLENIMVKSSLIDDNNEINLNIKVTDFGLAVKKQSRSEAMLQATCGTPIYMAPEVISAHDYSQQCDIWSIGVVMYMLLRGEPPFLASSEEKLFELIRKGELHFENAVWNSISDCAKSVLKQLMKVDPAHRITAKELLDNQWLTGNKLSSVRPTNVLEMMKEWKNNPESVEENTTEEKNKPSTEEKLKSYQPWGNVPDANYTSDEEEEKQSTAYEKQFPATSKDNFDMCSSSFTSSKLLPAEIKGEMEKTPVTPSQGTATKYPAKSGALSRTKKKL
* hit, by the source's call; ? = inconclusive; . = not tested or not shown.

SMILES	NOMO-1 viab	PD-1 reversal	STK33 kin inh
C[C@@H]1CCOC(=O)C=CC=CC(=O)O[C@@H]2C[C@H]3O[C@@H]4C=C(C(=O)O)CC[C@]4(COC(=O)[C@H]1O)[C@]2(C)[C@]31CO1	121*	-6	2
CC(C)C(NC=O)C(=O)N1CCC2Oc3ccc(cc3)/C=C\NC(=O)C(Cc3ccccc3)NC(=O)C21 (stereo unspecified)	.	.	-8
COc1cc(C(=O)NCc2ccccc2)cc(OC)c1OC	32	-1	-2
C[C@H](CO)N1C[C@H](C)[C@@H](CN(C)Cc2ccc(-c3ccccc3)cc2)Oc2ccc(NS(=O)(=O)c3ccc(F)cc3)cc2C1=O	22	-1	.
Cc1ccc(S(=O)(=O)Nc2ccc3c(c2)C(=O)N([C@@H](C)CO)C[C@@H](C)[C@H](CN(C)Cc2ccc(C(=O)Nc4ccccc4N)cc2)O3)cc1	17	2	.
CS/C(NC1CCCCC1)=C(/C#N)S(=O)(=O)c1ccc(Cl)cc1	38	0	.
C=CCn1c2ccccc2n2nc(CCC(=O)O)c(=O)nc12	-4	3	3
Cc1c(Cl)cccc1NC(=O)CCN1C(=O)c2ccccc2S1(=O)=O	15	.	1
COc1ccc(NC(=O)CN(c2ccccc2Cl)S(C)(=O)=O)c(OC)c1	-12	0	-1
COC1C(OC)N(S(=O)(=O)c2ccc(C)cc2)CCN1S(=O)(=O)c1ccc(C)cc1 (stereo unspecified)	7	-3	3
N=C1S/C(=C/c2ccco2)C(=O)N1c1nccs1	37	-7	10
CCNS(=O)(=O)c1cc(C)ccc1-n1cnnn1	-5	.	2
Cc1nc(SC2CCCCN(C(=O)c3ccc(Cl)cc3)C2=O)c2c3c(sc2n1)CCCC3 (stereo unspecified)	93*	0	.
COC(=O)C(Cc1c[nH]c2ccccc12)NC(=O)C(NC(=O)C(C)NC(=O)/C=C/C(=O)O)C(C)c1c[nH]c2ccccc12 (stereo unspecified)	7	-1	154*
C[C@@H]1CN([C@@H](C)CO)C(=O)Cc2cc(NS(=O)(=O)c3ccc(F)cc3)ccc2O[C@@H]1CN(C)Cc1ccc(-c2ccccc2)cc1	?	.	5
Cc1ccc(-n2c(SCC(=O)Nc3ccc(C)c(Cl)c3)nnc2-c2ccccc2O)c(C)c1	?	0	-4
CCn1c(SCC(=O)O)nnc1-c1c[nH]c2ccccc12	8	2	-3
Cc1ccc(NC(=O)CC(c2ccccc2)c2ccccc2)cc1C	41	-1	.
COc1ccc(NC(=O)Nc2ccc3c(c2)CC(=O)N([C@@H](C)CO)C[C@@H](C)[C@@H](CN(C)Cc2ccc(Oc4ccccc4)cc2)O3)cc1	60	.	.
c1ccc(-c2ccc3c4ccccc4cc-3o2)cc1	106*	0	.
O=S(=O)(N[C@H]1CCN(Cc2ccc(OCCO)cc2)C1)c1cc(Cl)ccc1Cl	.	.	-5
C[C@@H]1CN([C@H](C)CO)C(=O)c2cccc(NC(=O)NC3CCCCC3)c2O[C@H]1CN(C)Cc1ccc(C(=O)O)cc1	14	1	.
O=C(COc1ccc(S(=O)(=O)N2CCCCC2)cc1)Nc1ccc2c(c1)OCCO2	-5	-1	10
C[C@H]1CN([C@@H](C)CO)C(=O)c2cccc(NC(=O)Nc3cccc4ccccc34)c2O[C@H]1CN(C)Cc1ccc(Oc2ccccc2)cc1	93*	-3	.
C[C@H]1CN([C@@H](C)CO)C(=O)c2cccc(NC(=O)Nc3ccc(C(F)(F)F)cc3)c2O[C@@H]1CN(C)S(=O)(=O)c1cccs1	49	1	.
SMILES	NOMO-1 viab	PD-1 reversal	STK33 kin inh
C[C@@H]1CN([C@@H](C)CO)C(=O)c2cccc(NC(=O)C3CCCCC3)c2O[C@@H]1CN(C)Cc1ccc(Oc2ccccc2)cc1	46	-3	.
C=C1C(=O)O[C@H]2C1CCC(C)=C1C(=O)C=C(C)[C@@]12O (stereo partly specified)	106*	-5	-3
CCOC(=O)c1c[nH]c(=S)[nH]c1=O	29	5	-2
C[C@H](CO)N1C[C@H](C)[C@H](CN(C)S(=O)(=O)c2ccc(F)cc2)Oc2c(NC(=O)CCCCCC(=O)Nc3ccccc3N)cccc2C1=O	95*	0	.
CC(=O)OC[C@]12[C@H](OC(C)=O)[C@@H](OC(C)=O)[C@@H]3[C@@H](OC(C)=O)[C@@]14O[C@@]3(C)COC(=O)c1cccnc1[C@H](C)[C@@H](C)C(=O)O[C@@H]([C@H](O)[C@@H]2OC(=O)c1ccccc1)[C@]4(C)O	.	.	-7
C[C@@H]1CN([C@H](C)CO)C(=O)Cc2cc(NS(=O)(=O)c3ccc(Cl)cc3)ccc2O[C@@H]1CN(C)CC1CCCCC1	114*	-7	-6
O=C(N/N=C/c1ccc([N+](=O)[O-])o1)c1ccc(O)cc1	140*	-7	7
COc1ccc(OC)c(-n2c(=S)[nH]c3cc(C(=O)N4CCC(C(N)=O)CC4)ccc3c2=O)c1	6	4	-2
Cc1cc(C)c(OCCCCNCCO)c(C)c1	-13	.	-8
COc1ccc(C(=O)CSc2nnc(-c3ccccc3Cl)n2C)cc1OC	1	0	-1
CC1CNCCN1S(=O)(=O)c1cccc2cnccc12 (stereo unspecified)	73	-1	9
COc1cccc(C(=O)NCCN=C2NS(=O)(=O)c3ccccc32)c1	6	-1	-2
Cc1ccc(N(C(C)C(=O)Nc2cccc(F)c2)S(C)(=O)=O)cc1 (stereo unspecified)	-5	-2	1
CC1(C)CC[C@]2(C(=O)O)CC[C@]3(C)C(=CCC4[C@@]5(C)CC[C@H](O[C@@H]6O[C@H](C(=O)O)[C@@H](O[C@@H]7O[C@H](CO)[C@@H](O)[C@H](O)[C@H]7O)[C@H](O)[C@H]6O[C@@H]6O[C@H](CO)[C@@H](O)[C@H](O)[C@H]6O)C(C)(C)C5CC[C@]43C)C2C1 (stereo partly specified)	54	-1	-7
COc1ccccc1-n1c(SC(C)C(=O)N2CCCCC2)nc2ccc(I)cc2c1=O (stereo unspecified)	17	-1	9
C[C@@H]1CN([C@H](C)CO)C(=O)c2cccc(NS(=O)(=O)c3ccccc3)c2O[C@@H]1CN(C)Cc1ccc(C(=O)Nc2ccccc2N)cc1	128*	-1	.
C[C@H]1CN([C@@H](C)CO)C(=O)c2cc(NC(=O)Nc3cccc4ccccc34)ccc2O[C@@H]1CN(C)Cc1ccccc1	23	-3	.
CC1(C(=O)NCCCn2ccnc2)CC1(Cl)Cl (stereo unspecified)	-10	1	1
C[C@H]1CN([C@@H](C)CO)C(=O)c2cc(NC(=O)Nc3ccc(C(F)(F)F)cc3)ccc2O[C@H]1CN(C)Cc1ccc(C(F)(F)F)cc1	115*	-1	.
Cc1ccc(C(=O)CSc2nc(C)nc3sc4c(c23)CCCC4)cc1	18	0	0
C=C1C(=O)O[C@@H]2CC=C(CCC(C)O)C(C)C[C@@H]12 (stereo partly specified)	121*	-8	1
C/C=C/C1C2OC3=C(C(=O)OC3(C)O)C(=O)C1(C)C1CC(O)C(C)CC1C2O (stereo unspecified)	-9	3	-5
C=C(C(=O)O[C@H]1C/C=C(/C)C[C@H](O)[C@H]2[C@H](C)C(=O)O[C@@H]2/C=C\1C)[C@@H]1CCC(=C)[C@@H]2C[C@H](O[C@@H]3O[C@H](CO)[C@@H](O)[C@H](O)[C@H]3O)C(=C)[C@@H]2C1	118*	-2	-3
COc1ccc(-n2c(=S)[nH]c3cc(C(=O)NC4CCCC(C)C4C)ccc3c2=O)c(OC)c1 (stereo unspecified)	87*	0	.
CN(C)c1ccc(/C=C2/C(=O)Nc3ccccc32)cc1	40	0	34*
COc1ccc(CN(C)C[C@H]2Oc3c(NC(=O)Nc4ccc(F)cc4)cccc3C(=O)N([C@H](C)CO)C[C@@H]2C)cc1	72	-1	.
CC1(C)CC[C@@]2(C(=O)O[C@@H]3O[C@H](CO)[C@@H](O)[C@H](O)[C@H]3O)C(C1)C1=CCC3[C@@]4(C)CC[C@@H](O[C@@H]5O[C@H](C(=O)O)[C@@H](O[C@@H]6OC[C@@H](O)[C@H](O)[C@H]6O)[C@H](O[C@@H]6OC[C@](O)(CO)[C@H]6O)[C@H]5O)C(C)(C)C4CC[C@@]3(C)[C@]1(C)C[C@H]2O (stereo partly specified)	5	-1	-1
C[C@H]1CN([C@@H](C)CO)C(=O)Cc2cc(NC(=O)Nc3ccccc3)ccc2O[C@H]1CN(C)Cc1ccc(Cl)c(Cl)c1	104*	-2	4
COc1ccc(S(=O)(=O)Nc2cccc3c2O[C@H](CN(C)Cc2ccc(C(=O)Nc4ccccc4N)cc2)[C@H](C)CN([C@H](C)CO)C3=O)cc1	128*	-1	.
